Where “and” joins values, the source holds several entries; their conditions need not be identical. Identical values can stand only once. Compounds without any hit were thinned out: in the full panel of roughly 83,000, 20% have a hit.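 Single-concentration screen, 48 h exposure, 96-well plates. Endpoint: percent growth. Below 10 = active.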 Calls of active or inactive are those of the source.
Tested on: RPMI-8226 leukemia
Experiment: NCI-60 one-dose screen, 48 h (100 = growth as untreated, 0 = no growth, -100 = all killed)
Settings: 10 µM unless noted

Structure (SMILES)	growth
CC[C@@]1(O)C[C@H](OC2CC(N(C)C)C(O)C(C)O2)c2c(O)c3c(c(O)c2[C@H]1OC1CC(N(C)C)C(O)C(C)O1)C(=O)c1cccc(O)c1C3=O (stereo partly drawn)	-50.6% (active)
COC1CC(CC2CCC(C)C(C(C)C(=O)O)O2)OC2(OC(C)(C3CCC(C)(C4OC(C5OC(O)(CO)C(C)CC5C)CC4C)O3)CC2C)C1C (stereo not drawn)	-45% (active)
CCC(=O)OC1CCn2c1nc1c2C(=O)C(C)=C(N2CC2)C1=O (stereo not drawn)	2.94% (active)
CO[C@H](/C(C)=C/C=C/C(C)=C/c1coc(C)n1)[C@H](C)[C@H]1C[C@@H](O)[C@@]2(C)O[C@H]2/C=C/[C@@H](C)[C@@H]2C[C@@H](CC(=O)O2)C[C@H]2O[C@@H]2C(=O)O1	-14.5% (active)
CC1=C(CO)C2=C(C)C3(CC3)[C@@](C)(O)C(=O)C2=C1	80.2% (inactive)
COC1=C(C)C(=O)C2=C(C1=O)C(CO)N1C(C#N)C3CC4C(C1C2N1CCOC41)N3C (stereo not drawn)	-41.3% (active)
CC[n+]1c(-c2ccccc2)c2cc(N)ccc2c2ccc(N)cc21	7.63% (active)
CN1CCN(c2ccc([N+](=O)[O-])c3no[n+]([O-])c23)CC1	-36.6% (active)
COc1cccc2c1cc([N+](=O)[O-])c1c(C(=O)O)cc3c(c12)OCO3	89.1% (inactive) and 82.3% (inactive)
CCOC(=O)C(NC(=O)C(Cc1ccc(N(CCCl)CCCl)cc1)NC(C)=O)C(C)C (stereo not drawn)	85.1% (inactive)
C[C@]12CC[C@H](O)CC1=CC[C@@H]1[C@@H]2CC[C@]2(C)C(=O)CC[C@@H]12	80.4% (inactive)
NCCc1ccc(OCc2ccccc2)c(OCc2ccccc2)c1	69.7% (inactive)
Oc1cccc2cccnc12	84% (inactive) and 97.1% (inactive)
COc1ccccc1/C=C(/C)[N+](=O)[O-]	0.614% (active) and 118% (inactive)
CC1=C2C(=O)[C@H]3[C@@H](CC=C4C[C@@H](O)CC[C@@]43C)[C@@H]2CC[C@]12O[C@@H]1C[C@H](C)CN[C@H]1[C@H]2C	92% (inactive)
Cc1cc(N=Nc2ccccc2C)ccc1N	17.5% (inactive)
COc1ccc(OC)c(/C=C/[N+](=O)[O-])c1	-28.9% (active)
CC[C@](O)(C(=O)O)c1cc2n(c(=O)c1CO)Cc1cc3ccccc3nc1-2	-36% (active)
Cc1c(N)nc([C@H](CC(N)=O)NC[C@H](N)C(N)=O)nc1C(=O)N[C@H](C(=O)N[C@H](C)[C@@H](O)[C@H](C)C(=O)N[C@H](C(=O)NCCc1nc(-c2nc(C(=O)NCCC[S+](C)C)cs2)cs1)[C@@H](C)O)C(OC1OC(CO)C(O)C(O)C1OC1OC(CO)C(O)C(OC(N)=O)C1O)c1cnc[nH]1 (stereo partly drawn)	76.4% [2.5 µM] (inactive)
CC[C@@]1(O)C(=O)OCc2c1cc1n(c2=O)Cc2cc3ccccc3nc2-1	-39.7% (active)
Oc1cc[c]([Hg][Cl])cc1	91.2% (inactive)
CCC1(O)CC(OC2CC(N(C)C)C(OC3CC4OC5CC(=O)C(C)OC5OC4C(C)O3)C(C)O2)c2c(cc3c(c2O)C(=O)c2c(O)ccc(O)c2C3=O)C1C(=O)OC (stereo not drawn)	-53% (active)
O=C1c2ccccc2C(=O)C(Cl)C1Cl (stereo not drawn)	31.1% (inactive)
Cc1ccc(C(=O)OC(C(=O)O)C(OC(=O)c2ccc(C)cc2)C(=O)O)cc1 (stereo not drawn) (tested in a mixture with another compound)	-3.01% (active)
CCCCCCCCCCCC1CCCC(C)N1 (stereo not drawn)	-34.7% (active)
CC(=O)O[C@H]1C[C@@H]2OC3C=C(C)CCC3(C)[C@@]1(C)[C@@]21CO1 (stereo partly drawn)	-16.3% (active) and -26.9% (active)
CC[C@@]1(O)C[C@H](OC2CC(N(C)C)C(OC3CC(O)C(OC4CCC(=O)C(C)O4)C(C)O3)C(C)O2)c2c(cc3c(c2O)C(=O)c2c(O)ccc(O)c2C3=O)[C@H]1C(=O)OC (stereo partly drawn)	-33.9% (active)
C[C@H]1CCC/C=C/[C@@H]2C[C@H](O)C[C@H]2[C@H](O)/C=C/C(=O)O1	-17.9% (active)
